# Measurements from PubChem BioAssay (Tox21).
# Unmarked numbers belong to inactive results. Records with an inconclusive call do not appear. Entries that show only a call come without a potency. Active and inactive are the calls of the source. Unless noted, the call rests on the fitted dose curve; in most records, active means well fitted curve in the direction sought with a large enough effect in the repeat runs; inconclusive means weak or mixed curves; inactive means flat fitted curve, though single readings scatter.
# Assays:
# [1] = qHTS assay to test for compound auto fluorescence at 535 nm (green) in HEK293 cells (AID 720680)
# [2] = qHTS assay to test for compound auto fluorescence at 460 nm (blue) in HEK293 cell free culture (AID 720681)
# Summary of the method: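 Compounds were added to cell-free DMEM with 10% FBS and fluorescence read directly. The blue channel used 405 nm excitation and 460 nm emission, with triamterene as the reference fluorophore.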
# [3] = qHTS assay to test for compound auto fluorescence at 590 nm (red) in HEK293 cell free culture (AID 720683); further: potency means the concentration at half of the fitted maximal effect
# Summary of the method: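 Cell-free wells of DMEM with 10% FBS received compound, and intrinsic fluorescence was read at excitation/emission 540/590 nm. Values expressed as equivalence to Rose Bengal sodium.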
# [4] = qHTS assay to test for compound auto fluorescence at 590 nm (red) in HepG2 cell free culture (AID 720684); further: potency means the concentration at half of the fitted maximal effect
# Summary of the method: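 Compound was pinned into wells holding MEM with 10% FBS and no cells, and red fluorescence was read at Ex/Em 540/590 nm. Signal is expressed as auto fluorescence equivalency relative to Rose Bengal sodium.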
# [5] = qHTS assay to test for compound auto fluorescence at 460 nm (blue) in HepG2 cell free culture (AID 720685)
# Summary of the method: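 Compound (23 nL) or DMSO pinned into cell-free MEM with 10% FBS; blue fluorescence read at 405/460 nm excitation/emission, expressed as auto-fluorescence equivalency to triamterene.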
# [6] = qHTS assay to test for compound auto fluorescence at 535 nm (green) in HepG2 cell free culture (AID 720686); further: potency means the concentration at half of the fitted maximal effect
# [7] = qHTS assay to test for compound auto fluorescence at 460 nm (blue) in HepG2 cells (AID 720687)
# Summary of the method: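 HepG2 cells in MEM with 10% FBS, attached overnight at 37 C, were exposed to compound or DMSO for 1 hr at 37 C, 5% CO2. Blue fluorescence was read at 405/460 nm, with triamterene as reference fluorophore.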
# [8] = target: Glucocorticoid receptor (Homo sapiens) (UniProt P04150); test: qHTS assay to identify small molecule agonists of the glucocorticoid receptor (GR) signaling pathway (AID 720691; active means well fitted activation curve with a large enough effect in the signal ratio in the repeat runs, not every such curve was filed as active; the % refers to the signal ratio; further: potency means the concentration at half of the fitted maximal effect); details: GR-bla HeLa, beta-lactamase reporter ratio, 18 h; activation: at 62.4 µM (top of the series) unless noted
# Summary of the method: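 Reporter read-out: fluorescence intensity following 2 h room-temperature LiveBLAzer B/G FRET substrate loading. Prior step: GR-bla HeLa cells held 4 h, then treated 18 h at 37 C.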
# [9] = target: Glucocorticoid receptor (Homo sapiens) (UniProt P04150); test: qHTS assay to identify small molecule antagonists of the glucocorticoid receptor (GR) signaling pathway (AID 720692; active means well fitted inhibition curve with a large enough effect in the signal ratio in the repeat runs, not every such curve was filed as active; the % refers to the signal ratio)
# Summary of the method: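 Dexamethasone (5 nM final) stimulated a stably integrated GRE-beta-lactamase reporter in HeLa cells during 18 h co-incubation with compounds; signal was quantified as fluorescence intensity of B/G FRET substrate after 2 h.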
# [10] = qHTS assay to test for compound auto fluorescence at 535 nm (green) in HEK293 cell free culture (AID 720682)
# Summary of the method: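 Green-channel intensity (Ex/Em 485/535 nm) was recorded from compound-treated wells containing only DMEM with 10% FBS. Fluorescein provided the equivalency standard.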
# Tags describe the fitted curve by direction and shape or compound fluorescence and quenching.
# Chain of Glucocorticoid receptor (Homo sapiens) (P04150 whole entry, looked up): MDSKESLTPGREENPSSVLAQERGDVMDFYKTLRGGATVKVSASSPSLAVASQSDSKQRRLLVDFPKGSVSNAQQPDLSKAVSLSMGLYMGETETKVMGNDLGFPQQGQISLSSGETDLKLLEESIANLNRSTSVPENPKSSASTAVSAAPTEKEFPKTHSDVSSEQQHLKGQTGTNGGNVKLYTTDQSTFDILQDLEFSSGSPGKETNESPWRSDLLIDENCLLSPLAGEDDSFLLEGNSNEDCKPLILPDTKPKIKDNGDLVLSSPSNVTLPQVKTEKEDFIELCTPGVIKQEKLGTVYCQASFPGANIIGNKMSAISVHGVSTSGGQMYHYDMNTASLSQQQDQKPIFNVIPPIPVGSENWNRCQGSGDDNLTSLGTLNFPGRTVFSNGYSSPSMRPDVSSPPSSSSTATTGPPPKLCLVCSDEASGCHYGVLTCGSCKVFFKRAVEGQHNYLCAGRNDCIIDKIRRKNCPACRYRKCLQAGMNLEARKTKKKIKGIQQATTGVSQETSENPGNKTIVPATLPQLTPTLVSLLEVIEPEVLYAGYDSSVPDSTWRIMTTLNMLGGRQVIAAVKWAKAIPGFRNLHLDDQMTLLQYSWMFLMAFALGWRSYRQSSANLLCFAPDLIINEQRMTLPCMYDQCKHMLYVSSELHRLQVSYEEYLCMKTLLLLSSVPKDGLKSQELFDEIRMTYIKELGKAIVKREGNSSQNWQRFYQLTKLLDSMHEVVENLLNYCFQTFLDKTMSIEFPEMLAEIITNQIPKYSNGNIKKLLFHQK
SMILES,outcome [1],outcome [2],Potency [3],Potency [4],outcome [5],Potency [6],outcome [7],Potency [8],Potency [9],outcome [10]
CC(C)(C)OCC1CO1 (centres undefined),inactive,inactive,inactive,inactive,inactive,inactive,inactive,,,
Nc1ccc(N)c2c1C(=O)c1ccccc1C2=O,inactive,inactive,inactive,inactive,inactive,inactive,inactive,inactive,,
CC(COCCO)OCCO (centres undefined),inactive,inactive,inactive,inactive,inactive,inactive,inactive,,,
CCC(C)(C)CC,inactive,inactive,inactive,,inactive,inactive,inactive,inactive,inactive,
Nc1ccccc1S(=O)(=O)c1ccccc1,inactive,inactive,inactive,inactive,inactive,inactive,inactive,inactive,inactive,
C=C(C)C(=O)OCCOCC,inactive,inactive,inactive,inactive,inactive,inactive,inactive,inactive,,
NC(=O)C(c1ccccc1)(c1ccccc1)[C@@H]1CCN(CCc2ccc3c(c2)CCO3)C1,inactive,inactive,inactive,inactive,inactive,inactive,inactive,inactive,inactive,
OCCN1CCN(CCCN2c3ccccc3C=Cc3ccccc32)CC1,inactive,inactive,inactive,,inactive,inactive,inactive,inactive,,
O=C1OC(=O)C2C3C=CC(C3)C12 (centres undefined),inactive,inactive,,inactive,inactive,inactive,inactive,,,
O=P(O)(OCc1ccccc1)OCc1ccccc1,inactive,inactive,inactive,,inactive,inactive,inactive,,,
C[C@H]1C[C@H]2[C@@H]3CCC4=CC(=O)C=C[C@]4(C)[C@@]3(Cl)[C@@H](O)C[C@]2(C)[C@@]1(O)C(=O)CO,,inactive,inactive,inactive,inactive,inactive,inactive,,,inactive
CCOCC(O)COc1ccc(NC(=O)CC[S+](C)C)cc1 (centres undefined),inactive,inactive,inactive,inactive,inactive,inactive,inactive,inactive,inactive,
O=C(Cl)c1cc(C(=O)Cl)cc(C(=O)Cl)c1,inactive,inactive,inactive,inactive,inactive,inactive,inactive,,,
CCOc1ccc(N=Nc2ccc(/C=C/c3ccc(N=Nc4ccc(OCC)cc4)cc3S(=O)(=O)O)c(S(=O)(=O)O)c2)cc1,inactive,,inactive,,inactive,inactive,inactive,inactive,inactive,inactive
O=C1CCCCCCCCCCCC(=O)OCCO1,inactive,inactive,inactive,inactive,inactive,inactive,inactive,inactive,inactive,
CC1(c2ccccc2)OC(C(=O)O)=CC1=O (centres undefined),inactive,inactive,,,,inactive,inactive,,,inactive
CCCCCCCCCCCC(=O)OC[C@@H](O)[C@H]1OC[C@H](OCCO)[C@H]1OCCO,inactive,inactive,inactive,inactive,,inactive,inactive,,,

SMILES,outcome [1],outcome [2],Potency [3],Potency [4],outcome [5],Potency [6],outcome [7],Potency [8],Potency [9],outcome [10]
CC(C)(COC(=O)c1ccccc1)COC(=O)c1ccccc1,inactive,inactive,inactive,inactive,inactive,inactive,inactive,inactive,,
OC(C#CCN1CCCC1)(c1ccccc1)c1ccccc1,inactive,inactive,inactive,inactive,inactive,inactive,inactive,inactive,,
CCCCCCCCCCCCN1CCCCCC1=O,inactive,inactive,inactive,inactive,inactive,inactive,inactive,,,
COC(=O)C1=C(C)NC(COC(N)=O)=C(C(=O)OC(C)C)C1c1cccc(Cl)c1Cl (centres undefined),inactive,,inactive,inactive,,inactive,,,,inactive
O=C(O)C(S)C(S)C(=O)O (centres undefined),inactive,inactive,inactive,inactive,inactive,inactive,inactive,,,
c1ccc(CNCCNCc2ccccc2)cc1,inactive,inactive,inactive,inactive,inactive,inactive,inactive,inactive,inactive,
CCC(=O)O[C@]1(C(=O)CCl)[C@@H](C)C[C@H]2[C@@H]3CCC4=CC(=O)C=C[C@]4(C)[C@@]3(F)[C@@H](O)C[C@@]21C,inactive,inactive,inactive,inactive,inactive,inactive,inactive,0.0006 µM (active),,
Clc1ccc2c(c1)CCc1cccnc1C2=C1CCNCC1,inactive,inactive,inactive,inactive,inactive,inactive,inactive,inactive,,
CCCCCCCC/C=C\CCCCCCCC(=O)OCC,inactive,inactive,inactive,inactive,,inactive,inactive,inactive,inactive,
CN(Cc1ccc(C(C)(C)C)cc1)Cc1cccc2ccccc12,inactive,inactive,inactive,inactive,inactive,inactive,inactive,inactive,inactive,
CO[C@@H]1[C@H](OC(=O)/C=C/C=C/C=C/C=C/C(=O)O)CC[C@]2(CO2)[C@H]1[C@@]1(C)O[C@@H]1CC=C(C)C,inactive,inactive,inactive,inactive,inactive,inactive,inactive,inactive,,
CC(=O)c1cccc([N+](=O)[O-])c1,inactive,inactive,inactive,inactive,inactive,inactive,inactive,inactive,inactive,
CC1=CC[C@H](C(C)C)C=C1,,inactive,,inactive,inactive,inactive,inactive,,,inactive
CCCCCCCCCCCCCCOS(=O)(=O)O,,inactive,,inactive,,inactive,inactive,,inactive,inactive
CCN(CC)c1ccc2c(-c3ccccc3C(=O)O)c3ccc(=[N+](CC)CC)cc-3oc2c1,,inactive,2 µM [fluorescent] (active),1.12 µM [fluorescent] (active),inactive,31.6 µM [fluorescent] (active),inactive,,,
O=S(c1cc(Cl)cc(Cl)c1O)c1cc(Cl)cc(Cl)c1O,,inactive,inactive,inactive,inactive,inactive,inactive,inactive,,
CN(C)C(=O)NC1(c2ccccc2)CCN(CC[C@@]2(c3ccc(F)c(F)c3)CN(C(=O)c3ccccc3)CCO2)CC1,,inactive,inactive,inactive,inactive,inactive,inactive,inactive,inactive,inactive
